Test results taken from PubChem BioAssay AID1159580 (chemical genetic matrix, 2015).
Hit rate of the full screen: of about 5,500 compounds, about 2,000 (36%) were called active. Not shown: some 18% with an inconclusive outcome. No stated cut-off is given here; in the data, active means normalized growth mostly below about 0.91 (no sharp cut-off); inconclusive means no clear call, values can overlap the other calls; inactive means mostly above about 0.92. The list shows a part of the results.

Experiment: chemical genetic growth profiling, strain panel (AID 1159580);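 further: tested at 20 µM; growth read once vehicle control cultures reached saturation at 30 °C; 1 = growth at the plate median or of vehicle wells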
Conditions: S. cerevisiae deletion strains, growth OD

Measured: normalized growth

COc1cc(C(=O)O[C@H]2CC[C@@]3(C)[C@@H]4CC[C@H]5[C@]6(O)C[C@H](O)[C@@]7(O)[C@@H](CN8C[C@@H](C)CC[C@H]8[C@@]7(C)O)[C@]6(O)C[C@@]53O[C@]24O)cc(OC)c1OC
inactive: locus YAL021C, strain ccr4, stronger effect = lower value 1 | locus YAL026C, strain drs2, stronger effect = lower value 1.02 | locus YAL030W, strain snc1, stronger effect = lower value 0.996 | locus YBL061C, strain skt5, stronger effect = lower value 0.994 | locus YBR009C, strain hhf1, stronger effect = lower value 1.01 | locus YBR021W, strain FUR4, stronger effect = lower value 1.01 | locus YBR023C, strain chs3, stronger effect = lower value 0.996 | locus YBR171W, strain sec66, stronger effect = lower value 1.02 | locus YBR229C, strain ROT2, stronger effect = lower value 0.955 | locus YBR231C, strain swc5, stronger effect = lower value 0.994 | locus YBR279W, strain paf1, stronger effect = lower value 1.01 | locus YCL011C, strain gbp2, stronger effect = lower value 0.997 | locus YCL016C, strain dcc1, stronger effect = lower value 1 | locus YCL029C, strain bik1, stronger effect = lower value 0.98 | locus YCL061C, strain MRC1, stronger effect = lower value 1 | locus YCL069W, strain vba3, stronger effect = lower value 1 | locus YCR088W, strain abp1, stronger effect = lower value 1.01 | locus YDL005C, strain med2, stronger effect = lower value 0.973 | locus YDL035C, strain GPR1, stronger effect = lower value 1 | locus YDL040C, strain nat1, stronger effect = lower value 1 | locus YDL074C, strain BRE1, stronger effect = lower value 1.03 | locus YDL101C, strain DUN1, stronger effect = lower value 0.989 | locus YDL134C, strain PPH21, stronger effect = lower value 0.979 | locus YDL185W, strain tfp1, stronger effect = lower value 0.978 | locus YDL192W, strain arf1, stronger effect = lower value 1.01 | locus YDR001C, strain nth1, stronger effect = lower value 1.01 | locus YDR069C, strain doa4, stronger effect = lower value 0.998 | locus YDR101C, strain arx1, stronger effect = lower value 1.03 | locus YDR137W, strain rgp1, stronger effect = lower value 0.965 | locus YDR159W, strain sac3, stronger effect = lower value 0.972 | locus YDR162C, strain NBP2, stronger effect = lower value 0.985 | locus YDR195W, strain ref2 0.967 | locus YDR297W, strain sur2, stronger effect = lower value 1.01 | locus YDR318W, strain mcm21, stronger effect = lower value 0.972 | locus YDR334W, strain swr1, stronger effect = lower value 1.01 | locus YDR335W, strain msn5, stronger effect = lower value 1.01 | locus YDR388W, stronger effect = lower value 0.993 | locus YDR392W, strain spt3, stronger effect = lower value 0.996 | locus YDR502C, strain sam2, stronger effect = lower value 1 | locus YEL003W, strain gim4, stronger effect = lower value 1 | locus YEL037C, strain rad23, stronger effect = lower value 1.03 | locus YEL061C, strain CIN8 (second series), stronger effect = lower value 1.02 | locus YEL061C, strain CIN8, stronger effect = lower value 0.993 | locus YER015W, strain faa2, stronger effect = lower value 0.998 | locus YER016W, strain bim1, stronger effect = lower value 0.995 | locus YER110C, stronger effect = lower value 0.975 | locus YER111C, strain swi4, stronger effect = lower value 1 | locus YER155C, strain BEM2 (second series), stronger effect = lower value 1 | locus YER155C, strain BEM2, stronger effect = lower value 0.99 | locus YER167W, strain BCK2, stronger effect = lower value 0.993 | locus YFR010W, strain ubp6, stronger effect = lower value 1.02 | locus YGL078C, strain dbp3, stronger effect = lower value 0.999 | locus YGL086W, strain mad1, stronger effect = lower value 1.05 | locus YGL167C, strain pmr1, stronger effect = lower value 0.999 | locus YGL173C, strain kem1, stronger effect = lower value 1 | locus YGL227W, strain vid30, stronger effect = lower value 1.01 | locus YGL240W, strain doc1, stronger effect = lower value 0.978 | locus YGL248W, strain PDE1, stronger effect = lower value 0.998 | locus YGL253W, strain hxk2, stronger effect = lower value 1 | locus YGR078C, strain PAC10, stronger effect = lower value 0.99 | locus YGR135W, strain pre9, stronger effect = lower value 0.99 | locus YGR229C, strain SMI1, stronger effect = lower value 1.02 | locus YGR252W, strain gcn5, stronger effect = lower value 0.957 | locus YHR013C, strain ard1, stronger effect = lower value 0.962 | locus YHR027C, strain rpn1, stronger effect = lower value 1.01 | locus YHR030C, strain SLT2, stronger effect = lower value 1 | locus YHR079C, strain IRE1 (second series), stronger effect = lower value 0.992 | locus YHR094C, strain hxt1, stronger effect = lower value 0.971 | locus YHR129C, strain ARP1, stronger effect = lower value 0.985 | locus YHR142W, strain chs7, stronger effect = lower value 1.02 | locus YHR200W, strain rpn10, stronger effect = lower value 0.987 | locus YIL066C, strain RNR3, stronger effect = lower value 0.983 | locus YIL073C, strain SPO22, stronger effect = lower value 1.02 | locus YIL125W, strain kgd1, stronger effect = lower value 1 | locus YIR030C, strain dcg1, stronger effect = lower value 0.993 | locus YJL092W, strain hpr5, stronger effect = lower value 1.02 | locus YJL095W, strain BCK1 (second series), stronger effect = lower value 0.993 | locus YJL095W, strain BCK1, stronger effect = lower value 0.998 | locus YJL115W, strain asf1, stronger effect = lower value 1 | locus YJL129C, strain trk1, stronger effect = lower value 1.01 | locus YJL134W, strain LCB3, stronger effect = lower value 0.985 | locus YJL154C, strain vps35, stronger effect = lower value 1.01 | locus YJL164C, strain tpk1, stronger effect = lower value 0.999 | locus YJL166W, strain qcr8, stronger effect = lower value 1.01 | locus YJL168C, strain set2, stronger effect = lower value 0.996 | locus YJL187C, strain SWE1 (second series), stronger effect = lower value 1.01 | locus YJL187C, strain SWE1, stronger effect = lower value 1.01 | locus YJR043C, strain POL32, stronger effect = lower value 0.993 | locus YKL009W, strain mrt4, stronger effect = lower value 0.981 | locus YKL068W, stronger effect = lower value 0.988 | locus YKL085W, strain MDH1 (second series), stronger effect = lower value 1 | locus YKL085W, strain MDH1, stronger effect = lower value 1 | locus YKL160W, strain elf1, stronger effect = lower value 1 | locus YKR001C, strain vps1, stronger effect = lower value 1.06 | locus YKR026C, strain gcn3, stronger effect = lower value 1.01 | locus YKR091W, strain srl3, stronger effect = lower value 1 | locus YLL001W, strain dnm1, stronger effect = lower value 1.01 | locus YLL026W, stronger effect = lower value 0.989 | locus YLL041C, strain sdh2, stronger effect = lower value 1.01 | locus YLR027C, strain aat2, stronger effect = lower value 0.977 | locus YLR039C, strain RIC1, stronger effect = lower value 0.972 | locus YLR058C, strain SHM2, stronger effect = lower value 0.978 | locus YLR102C, strain apc9, stronger effect = lower value 0.985 | locus YLR221C, strain rsa3, stronger effect = lower value 1 | locus YLR258W, strain gsy2, stronger effect = lower value 0.98 | locus YLR262C, strain YPT6 (second series), stronger effect = lower value 0.954 | locus YLR262C, strain YPT6, stronger effect = lower value 0.975 | locus YLR268W, strain sec22, stronger effect = lower value 1.04 | locus YLR320W, strain mms22, stronger effect = lower value 0.986 | locus YLR330W, strain CHS5, stronger effect = lower value 1 | locus YLR342W, strain FKS1 (second series), stronger effect = lower value 1.03 | locus YLR342W, strain FKS1, stronger effect = lower value 0.986 | locus YLR357W, strain rsc2, stronger effect = lower value 0.974 | locus YLR370C, strain arc18, stronger effect = lower value 0.985 | locus YLR371W, strain rom2, stronger effect = lower value 0.991 | locus YLR384C, strain iki3, stronger effect = lower value 0.974 | locus YLR418C, strain cdc73, stronger effect = lower value 0.977 | locus YML016C, strain PPZ1, stronger effect = lower value 0.998 | locus YML032C, strain rad52, stronger effect = lower value 0.96 | locus YML120C, strain ndi1, stronger effect = lower value 1 | locus YML124C, strain tub3, stronger effect = lower value 0.985 | locus YMR058W, strain fet3, stronger effect = lower value 1 | locus YMR078C, strain ctf18, stronger effect = lower value 0.99 | locus YMR125W, strain sto1, stronger effect = lower value 1.02 | locus YMR129W, stronger effect = lower value 1 | locus YMR205C, strain PFK2, stronger effect = lower value 1 | locus YMR223W, strain ubp8, stronger effect = lower value 0.964 | locus YMR231W, strain pep5, stronger effect = lower value 0.999 | locus YMR307W, strain GAS1, stronger effect = lower value 1.07 | locus YNL067W, strain RPL9B, stronger effect = lower value 0.997 | locus YNL071W, strain lat1, stronger effect = lower value 1 | locus YNL153C, strain GIM3, stronger effect = lower value 1.01 | locus YNL209W, strain ssb2, stronger effect = lower value 0.997 | locus YNL233W, strain BNI4, stronger effect = lower value 1.01 | locus YNL248C, strain rpa49, stronger effect = lower value 1.01 | locus YNL250W, strain rad50, stronger effect = lower value 0.977 | locus YNL271C, strain bni1, stronger effect = lower value 0.993 | locus YNL298W, strain CLA4, stronger effect = lower value 0.971 | locus YNL307C, strain MCK1, stronger effect = lower value 0.986 | locus YNL322C, strain KRE1 (second series), stronger effect = lower value 0.989 | locus YNL322C, strain KRE1, stronger effect = lower value 0.996 | locus YNR049C, strain mso1, stronger effect = lower value 0.987 | locus YNR052C, strain pop2, stronger effect = lower value 0.996 | locus YOL012C, strain htz1 1.37 | locus YOL147C, strain pex11, stronger effect = lower value 0.985 | locus YOR001W, strain rrp6, stronger effect = lower value 0.988 | locus YOR061W, strain CKA2, stronger effect = lower value 0.962 | locus YOR069W, strain VPS5, stronger effect = lower value 0.996 | locus YOR070C, strain gyp1, stronger effect = lower value 1.01 | locus YOR080W, strain dia2, stronger effect = lower value 1.01 | locus YOR083W, strain WHI5, stronger effect = lower value 1 | locus YOR106W, strain vam3, stronger effect = lower value 0.999 | locus YOR136W, strain idh2, stronger effect = lower value 0.985 | locus YOR144C, strain elg1, stronger effect = lower value 0.98 | locus YOR184W, strain ser1, stronger effect = lower value 0.976 | locus YOR265W, strain rbl2, stronger effect = lower value 0.983 | locus YOR270C, strain vph1, stronger effect = lower value 1.11 | locus YOR290C, strain snf2, stronger effect = lower value 1.02 | locus YOR316C, strain cot1, stronger effect = lower value 0.976 | locus YPL051W, strain arl3, stronger effect = lower value 0.998 | locus YPL055C, strain LGE1, stronger effect = lower value 1.01 | locus YPL078C, strain atp4, stronger effect = lower value 0.998 | locus YPL106C, strain sse1, stronger effect = lower value 0.968 | locus YPL240C, strain hsp82, stronger effect = lower value 0.992 | locus YPR119W, strain clb2, stronger effect = lower value 0.979 | locus YPR141C, strain kar3, stronger effect = lower value 0.981 | locus YPR163C, strain tif3, stronger effect = lower value 1.01 | locus YPR167C, strain met16, stronger effect = lower value 0.978 | strain wtn01, stronger effect = lower value 1.04
